“And” between values parts separate entries of the source, which are not always exact repeats. Equal values may be shown once. Results filed as inconclusive are left out. The source made the active and inactive calls. The call rests on the fitted dose curve; in most records, active means well fitted activation curve with a large enough effect; inconclusive means small, poorly fitted or top-dose-only effect; inactive means no such curve, though single readings can be large or run the other way.
biological target: Cellular tumor antigen p53 (Homo sapiens) (UniProt P04637); test: Primary qHTS for small molecule compounds that upregulate eGFP-tagged delta133p53alpha (in N-terminal) cells. (AID 2060322); conditions: NCI-H358 eGFP-delta133p53alpha fluorescence, 24 h; activation: hits give high values; further: nearly all actives have a fitted effect of over 75% in size;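 on activation: cells pre-induced with doxycycline then dosed without doxycycline; series mostly up to about 56 µM; 0% = DMSO vehicle and 100% = reference activator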
Sequence (P04637 whole entry, looked up): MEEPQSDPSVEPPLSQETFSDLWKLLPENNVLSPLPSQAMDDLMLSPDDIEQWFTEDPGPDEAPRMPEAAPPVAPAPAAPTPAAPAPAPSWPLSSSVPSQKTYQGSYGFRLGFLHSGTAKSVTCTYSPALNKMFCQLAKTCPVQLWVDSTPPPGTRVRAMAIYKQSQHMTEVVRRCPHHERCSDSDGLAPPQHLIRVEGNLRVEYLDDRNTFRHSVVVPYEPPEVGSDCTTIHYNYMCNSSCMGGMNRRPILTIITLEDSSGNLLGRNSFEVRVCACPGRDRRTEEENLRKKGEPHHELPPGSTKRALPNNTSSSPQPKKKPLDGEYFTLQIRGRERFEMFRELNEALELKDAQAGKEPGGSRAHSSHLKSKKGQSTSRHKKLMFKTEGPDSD
Text: Assay Development and Screening Technology
National Center for Advancing Translational Sciences (NCATS),
National Institute of Health (NIH), Rockville, Maryland
Cellular senescence (CS) is one of the hallmarks of aging and age-related diseases. Senescent cells are characterized by an irreversible growth arrest, an increase in senescence-associated beta-galactosidase (SA-beta-gal) activity and p16INK4a expression, an activation of the DNA damage response pathways, and the emergence of a senescence-associated secretory phenotype (SASP).
Delta133p53alpha, a human/primate-specific p53 protein isoform, delays or inhibits the induction of CS and SASP in various types of human cells, including progeria-derived fibroblasts, primary normal astrocytes, and CD8+ T lymphocytes. Induction of delta133p53alpha with small molecule compounds may provide therapeutic opportunities for inhibition of senescence/SASP-associated pathologies in progeria syndromes, astrocyte-mediated neuroprotection in neurodegenerative diseases, and possibly prevention and treatment of a wider range of senescence- and aging-associated diseases.
Here we report the development and validation of a cell-based quantitative high throughput screening (qHTS) assay in 1,536-well format. This qHTS assay uses the NCI-H358 cell line with doxycycline-inducible expression of enhanced green fluorescent protein (eGFP)-tagged delta133p53alpha, which allows efficient and highly quantitative measurement of the protein levels.
PROTOCOL TABLE (as described by Inglese J, Shamu CE and Guy RK. 2007)
SEQUENCE No. (e.g., 1, 2, 3, etc.); […] (e.g., Cells, Incubation, Reagent, etc.); VALUE; DESCRIPTION.
1; Cells; 4uL; 800 doxycycline treated cells / well in doxycycline-free media, 1536-well black, clear-bottom low base Aurora microplates.
2; Compounds; 23 nL; Kalypsis pin tool (Wako) equipped with 1536-well pin heads, 5-azacytidine positive control.
3; Incubation; 24 hr; 37C, 5% CO2; 95% relative humidity.
4; Aspiration; 1x; BioTek EL406 washer dispenser (Agilent).
5; Fixing; 3.5% paraformaldehyde, BioTek EL406 washer dispenser (Agilent).
6; Washing; 1x PBS; BioTek EL406 washer dispenser (Agilent).
7; Nuclei staining; 1:1000 dilution of Hoechst 33342 (Thermofisher), BioTek EL406 washer dispenser (Agilent).
8; Incubation; 20 min; in the dark at room temperature.
9; Washing; 2x, 1x PBS (ThermoFisher), BioTek EL406 washer dispenser (Agilent).
10; Reagent; 10 uL; 1x PBS per well, sealed with clear adhesive tape.
NOTES (numbers refer to sequence numbers above).
1. NCI-H358 cells expressing eGFP-tagged delta133p53alpha were grown in T75 culture flasks and treated with doxycycline for 24h, at 10 ng/ml for eGFP-D133p53a cells (N-terminal cell) and 100 ng/ml for D133p53a-eGFP cells (C-terminal cells). Cells were trypsinized, counted using a Counted 3 Automated Cell Counter (Thermo Fisher), and diluted to a concentration of 200,000 cells/ml. A Multidrop Combi Reagent Dispenser (ThermoFisher) was used to dispense 800 cells/well in […] of doxycycline-free media, into 1536-well black/clear bottom low base plates (AuroraMicroplates).
2. After plating cells, 23 nl of compound library, DMSO vehicle control or positive control (5-azacytidine) were transferred by Pin Tool (Wako). The plate map layout was the same for each plate: (column 1) non-doxycycline treated cells + DMSO vehicle control; (column 2) doxycycline treated cells + DMSO vehicle control baseline; (column 3) doxycycline treated cells + positive control 57.5 uM final concentration 5-azacytidine; (column 4) doxycycline treated cells + serial dilution of 5-azacytidine, 16-point 1:2 titration spanning 1.8 nM to […] final concentration; (columns 5-48) doxycycline treated cells + titration of library compounds.
3. Cells were incubated at 37 °C, 5 % CO2, 95% RH with breathable metal lid for 24h.
4-10. […] After two washes, 10 ul of 1X PBS (Thermo Fisher) was dispensed to each well. Clear adhesive plate seals (VWR) were applied and plates stored at 4 °C.
11. […]
Potency means the concentration at half of the fitted maximal effect.

Row | Compound | activation | Potency
1 | CC(=O)OC1C(OC(=O)c2ccccc2)C2C(=C(C)CCC2(C)C)C23CCC(C)(C2)C(=O)CC13 (stereo not given) | -13% (inactive) | –
2 | C=C1CCC2C(C)(C)CCC[C@]2(C)[C@H]1C/C=C(\CO)C(=O)C(=O)O (stereo not given in full) | -6.87% (inactive) | –
3 | CC(C)c1nn(-c2c(Cl)cccc2Cl)c2nc(Cc3ccc(OCCO)cc3)[nH]c(=O)c12 | – | 68.5 nM (active) and 60.1 nM (active)
4 | c1cc(N[C@@H]2CCNC2)nc(-c2cnc3ccc(-c4cn[nH]c4)cn23)c1 | – | 34.3 µM (active)
5 | COc1cc(NS(=O)(=O)c2ccc(N)cc2)nc(C)n1 | -15.9% (inactive) | –
6 | CSc1nc(N)c2ncn([C@@H]3O[C@H](COP(=O)(O)OP(=O)(O)OP(=O)(O)O)[C@@H](O)[C@H]3O)c2n1 | 7.61% (inactive) | –
7 | NC1(C(=O)N[C@@H](CCO)c2ccc(Cl)cc2)CCN(c2ncnc3[nH]ccc23)CC1 | 7.49% (inactive) | –
8 | O=C(O)CCCCCC(=O)NN=C1CCCC1 | -11% (inactive) | –
9 | CC1CCCCN1CCCOC(=O)c1ccc(OC2CCCCC2)cc1 (stereo not given) | -7.53% (inactive) | –
10 | COC(=O)C1=C2Nc3ccccc3C23CCN2CCCC(C(C)O)(C1)C23 (stereo not given) | 18.8% (inactive) | –
11 | CC(O)C1NC(=O)C2CCCN2C1=O (stereo not given) | -25.2% (inactive) | –
12 | O=C1C=CC2OC(c3ccccc3)C(O)C2O1 (stereo not given) | – | 30.1 µM (active)
13 | Cc1onc(-c2c(F)cccc2Cl)c1C(=O)N[C@@H]1C(=O)N2[C@@H]1SC(C)(C)[C@@H]2C(=O)O | -1.67% (inactive) | –
14 | NS(=O)(=O)c1cc2c(cc1Cl)NC(CC1CCCC1)NS2(=O)=O (stereo not given) | 11.9% (inactive) | –
15 | CC1=C(COC2OC(CO)C(O)C(O)C2O)C(C(CO)C(=O)O)CC1 (stereo not given) | -6.87% (inactive) | –
16 | CC(C)CC(=O)O[C@@H]1O[C@H](CO)[C@@H](O[C@H]2O[C@H](C)[C@@H](N[C@H]3C=C(CO)[C@@H](O[C@H]4O[C@H](CO)[C@@H](O[C@H]5O[C@H](CO)[C@@H](O[C@H]6O[C@H](CO)[C@@H](O)[C@H](O)[C@H]6O)[C@H](O)[C@H]5O)[C@H](O)[C@H]4O)[C@H](O)[C@H]3O)[C@H](O)[C@H]2O)[C@H](O)[C@H]1O | -13.7% (inactive) | –
17 | CN1CCC(Nc2nc(Nc3ccc(Oc4ccccc4)cc3)c3c(=O)[nH]cc(Br)c3n2)CC1 | – | 10.7 µM (active)
18 | CCOc1ccccc1N=Nc1c(C)[nH]n(-c2nc(-c3ccccc3)cs2)c1=O | 25.3% (inactive) | –
19 | Cc1c(C(=O)NCc2cccnc2)nn(-c2ccc(Cl)cc2Cl)c1-c1ccc(Cl)cc1 | 21% (inactive) | –
20 | C/C(=C(\CCOP(=O)(O)O)SC(=O)c1ccccc1)N(C=O)Cc1cnc(C)nc1N | -11.7% (inactive) | –

Row | Compound | activation | Potency
21 | CO[C@H]1C=C2C(CC[C@H](O[C@@H]3O[C@H](CO)[C@@H](O)[C@@H](O)[C@H]3O)C2(C)C)[C@]2(C)CC[C@]3(C)C([C@H](C)C(O)C(C=C(C)C)O[C@@H]4O[C@H](CO)[C@@H](O)[C@@H](O)[C@H]4O)CC[C@@]3(C)C12 (stereo not given in full) | 0.763% (inactive) | –
22 | CC1=C2C[C@@]3(C)C(CCC[C@@H]3C)C(O)C2OC1=O (stereo not given in full) | -15.3% (inactive) | –
23 | CCOC(=O)C1=C(C)NC(C)=C(C(=O)OCC)C1c1c(F)c(F)c(F)c(F)c1F | 26.5% (inactive) | –
24 | OC1(c2ccc(Cl)cc2)CCNCC1 | -8.47% (inactive) | –
25 | NC(=O)c1ncn([C@@H]2O[C@H](CO)[C@@H](O)[C@H]2O)c1N | -7.53% (inactive) | –
26 | O=C(O)CC1CCC(c2ccc(-c3ccc(Nc4ccc(C(F)(F)F)nc4)cn3)cc2)CC1 (stereo not given) | -9.55% (inactive) | –
27 | O=C(O)c1cc(=O)c2c(OCC(O)COc3cccc4oc(C(=O)O)cc(=O)c34)cccc2o1 | 19.8% (inactive) | –
28 | CN(C(=O)CCCOc1ccc2[nH]c(=O)ccc2c1)C1CCCCC1 | -9.21% (inactive) and -37.7% (inactive) | –
29 | N#CCC(=O)NN | 15.9% (inactive) | –
30 | N[C@@H](COP(=O)(O)O)C(=O)O | -2.51% (inactive) and -5.8% (inactive) | –
31 | CNC(=O)c1ccc(Nc2cc(Nc3ccccc3S(=O)(=O)C(C)C)c3cc[nH]c3n2)nc1 | – | 19.3 µM (active)
32 | Nc1ccc2c(c1)CN1C(=O)c3ccccc3C1=N2 | – | 0.0601 µM (active)
33 | C[C@H](N)[C@H](O)c1cccc(O)c1 | -7.53% (inactive) | –
34 | CCNC(=O)[C@H]1O[C@H](n2cnc3c(NCC(c4ccccc4)c4ccccc4)nc(C(=O)NCCNC(=O)NC4CCN(c5ccccn5)CC4)nc32)[C@H](O)[C@@H]1O | -9.55% (inactive) | –
35 | CCOC(=O)[C@H]1O[C@H]1C(=O)N[C@@H](CC(C)C)C(=O)NCCC(C)C | 17.3% (inactive) | –
36 | Clc1ccc(CN[C@H]2CCN(c3ncc(Br)cn3)C2)c(Cl)c1 | 3.57% (inactive) | –
37 | C[C@H](NC(=O)Cc1cc(F)cc(F)c1)C(=O)N[C@@H]1C(=O)N(C)c2ccccc2-c2ccccc21 | 27.1% (inactive) and -2.39% (inactive) | –
38 | C/C=C/C=C/C(=O)O[C@@H]1C=C2COC(=O)[C@]2(O)[C@@]2(C)CCCC(C)(C)[C@H]12 | -3.82% (inactive) | –
39 | CCOC(=O)Oc1ccc(CCNC(=O)[C@H](CCSC)NC(C)=O)cc1OC(=O)OCC | 16.4% (inactive) | –
40 | CN[C@@H](C)C(=O)N[C@H]1CCCC[C@H]2CC[C@@H](C(=O)N[C@@H](c3ccccc3)c3cn(CCCCc4ccc(CCCCn5cc([C@@H](NC(=O)[C@@H]6CC[C@@H]7CCCC[C@H](NC(=O)[C@H](C)NC)C(=O)N76)c6ccccc6)nn5)cc4)nn3)N2C1=O | 16.4% (inactive) | –

Reference: PubChem BioAssay (NCATS)
